Data: PubChem BioAssay
Activity calls are given as the source filed them. Unless noted, no rule for the calls is given here.

How the values were obtained:
[1] = tested on: Wnt5a (protein binding on small-molecule microarray); assay: small molecules binding Wnt5a protein – biophysical, small-molecule microarray, 635/667 nm fluorescence, primary screen (AID 1142); details: 635 nm fluorescence, higher = more signal;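 also: fluorescence read at 667 nm with signal to noise per printed feature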
[2] = ATP-based viability of Huh7 replicon cells – cell-based, CellTiter-Glo luminescence, basal, 48 h, cytotoxicity control for HCV replication inhibitor project, primary screen (AID 1143); details: higher = more signal, called active from +8 up or from −8 down;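 also: Huh7 hepatoma cells carrying a hepatitis C replication reporter with no stimulus; test concentration not given here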
[3] = Pseudomonas biofilm growth suppression – PAO1 strain, BacTiter-Glo luminescence, LB-PBS, primary screen (AID 1144); details: P. aeruginosa PAO1 biofilm, 12 h, higher = more signal
[4] = basal CRE-LacZ reporter activity in PC12 – cell-based, unstimulated, primary screen (AID 1145); details: no forskolin, luminescence, 4.5 h, higher = more signal, called active from +8 up or from −8 down
[5] = forskolin-driven CRE-LacZ activity in PC12 – cell-based, CRE-LacZ reporter, forskolin-stimulated, primary screen (AID 1146); details: luminescence, 4.5 h, higher = more signal, called active from +8 up or from −8 down;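 also: PC12 cells with 6xCRE LacZ reporter stimulated by forskolin 10 µM; beta-galactosidase reporter signal reflecting CREB driven transcription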
[6] = molecular target: Streptavidin (Streptomyces avidinii) (UniProt P22629); assay: compounds binding control protein streptavidin – biophysical, small-molecule microarray, 635/667 nm fluorescence, artefact control for SMM compound annotation, primary screen (AID 1147); details: higher = more signal;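 also: signal reflects streptavidin binding to arrayed compounds as a control protein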
[7] = probe aInhba binding on compound microarray – biochemical, small-molecule microarray, 635/667 nm fluorescence, primary screen (AID 1148); details: higher = more signal;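 also: score merges 667nm spot fluorescence with signal-to-noise for antibody binding to printed compounds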
Torsin-1A (Homo sapiens) [8] = molecular target: Torsin-1A (Homo sapiens) (UniProt O14656); assay: TOR1A wild-type binding on microarray – cell lysate, small-molecule microarray, lysate, 635/667 nm, primary screen (AID 1149); details: COS7 hTOR1A-WT lysate, 635 nm fluorescence, higher = more signal
Torsin-1A (Homo sapiens) [9] = molecular target: Torsin-1A (Homo sapiens) (UniProt O14656); assay: torsin A mutant lysate binding on microarrays – cell lysate, small-molecule microarray, COS7 lysate, 635/667 nm fluorescence, primary screen (AID 1150); details: COS7 hTOR1A mutant lysate, 635 nm fluorescence, higher = more signal;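 also: score pools 667 nm emission and signal to noise measuring lysate protein binding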
[10] = tested on: Sonic hedgehog protein (Shh); assay: Sonic hedgehog microarray binding compounds – biochemical, small-molecule microarray, 635/667 nm fluorescence, primary screen (AID 1151); details: 635 nm fluorescence, higher = more signal;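 also: Shh protein binding to compounds spotted on small-molecule microarray slides; score combines spot fluorescence intensity with signal-to-noise across triplicate slides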
[11] = optical density shifts of acrAB sulA E. coli – strain DRC41, OD650, 48 h, E. coli filamentation inducer project, primary screen (AID 1152); details: higher = more signal, called active from +8 up or from −8 down;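 also: E. coli MC1000 strain DRC41 lacking acrAB efflux pump and sulA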
[12] = probe aLefty1 binding on compound microarray – biochemical, small-molecule microarray, 635/667 nm fluorescence, primary screen (AID 1153); details: higher = more signal;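 also: score merges spot fluorescence with signal-to-noise ratio from the scanned slide images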
[13] = plasmodial surface anion channel blockers, osmotic lysis – cell-based, P. falciparum Indochina, OD700, 1 h, primary screen (AID 1154); details: P. falciparum Indochina infected RBC osmotic lysis, higher = more signal, called active from +8 up or from −8 down
[14] = plasmodial surface anion channel blockers, osmotic lysis – cell-based, P. falciparum Indochina, OD700, 2 h, primary screen (AID 1155);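 also: lysis reports solute entry through the parasite surface anion channel PSAC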; details: P. falciparum Indochina infected erythrocytes, higher = more signal, called active from +8 up or from −8 down
[15] = changes in parasitized red cell lysis, either direction – P. falciparum Indochina, OD700, 3 h, PSAC antagonist project, primary screen (AID 1156); details: P. falciparum-infected erythrocytes, osmotic lysis, higher = more signal, called active from +8 up or from −8 down
[16] = plasmodial surface anion channel blockers, osmotic lysis – cell-based, P. falciparum Indochina, OD700, 18 h, primary screen (AID 1157); details: P. falciparum Indochina infected erythrocytes, osmotic lysis OD700, 18 h; higher = more signal, called active from +8 up or from −8 down
[17] = S6 kinase pathway phospho-S6 level changes – cell-based, A549, cytoblot, luminescence, serum-stimulated, primary screen (AID 1158); details: 5 h, higher = more signal;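 also: serum-stimulated A549 lung adenocarcinoma cells; signal is phosphorylated S6 detected by cytoblot immunostaining with HRP secondary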
[18] = molecular target: NADPH oxidase 2 (Homo sapiens) (UniProt P04839); assay: compounds shifting NOX2 Amplex Red fluorescence – cell-based, HEK293-NOX2, PMA-stimulated, NOX inhibitor project, primary screen (AID 1159); details: 45 min, higher = more signal, called active from +8 up or from −8 down; also: test concentration not given here
[19] = molecular target: NADPH oxidase 4 (Homo sapiens) (UniProt Q9NPH5); assay: compounds shifting NOX4 Amplex Red fluorescence – cell-based, HEK293-NOX4, tetracycline-induced, NOX inhibitor project, primary screen (AID 1160); details: HEK293-NOX4, Amplex Red H2O2 fluorescence, 45 min; higher = more signal, called active from +8 up or from −8 down
[20] = molecular target: NADPH oxidase 5 (Homo sapiens) (UniProt Q96PH1); assay: compounds shifting NOX5 Amplex Red fluorescence – cell-based, HEK293-NOX5, NOX inhibitor project, primary screen (AID 1161); details: HEK293-NOX5, ionomycin, 45 min, higher = more signal
NADPH oxidase 5 (Homo sapiens), sequence (Q96PH1 whole entry, looked up): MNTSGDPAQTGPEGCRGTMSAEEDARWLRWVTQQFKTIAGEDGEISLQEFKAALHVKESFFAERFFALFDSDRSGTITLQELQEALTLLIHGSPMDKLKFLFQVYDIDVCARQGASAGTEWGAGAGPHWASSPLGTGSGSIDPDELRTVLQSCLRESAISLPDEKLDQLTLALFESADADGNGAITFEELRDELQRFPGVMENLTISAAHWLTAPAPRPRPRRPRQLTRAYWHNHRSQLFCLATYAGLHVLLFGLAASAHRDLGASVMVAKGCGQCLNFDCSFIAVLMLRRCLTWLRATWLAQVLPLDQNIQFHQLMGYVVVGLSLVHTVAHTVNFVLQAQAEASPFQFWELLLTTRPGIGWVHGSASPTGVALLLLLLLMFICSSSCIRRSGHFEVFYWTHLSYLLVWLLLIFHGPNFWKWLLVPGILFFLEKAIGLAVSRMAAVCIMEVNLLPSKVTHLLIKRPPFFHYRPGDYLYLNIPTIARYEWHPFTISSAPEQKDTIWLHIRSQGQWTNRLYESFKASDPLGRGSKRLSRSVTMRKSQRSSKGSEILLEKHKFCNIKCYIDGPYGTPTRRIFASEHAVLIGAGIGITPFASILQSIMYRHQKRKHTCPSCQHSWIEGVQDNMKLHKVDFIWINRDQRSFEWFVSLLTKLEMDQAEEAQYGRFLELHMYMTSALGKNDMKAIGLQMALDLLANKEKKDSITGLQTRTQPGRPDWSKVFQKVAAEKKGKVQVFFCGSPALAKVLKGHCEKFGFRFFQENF

NADPH oxidase 2 (Homo sapiens), sequence (P04839 whole entry, looked up): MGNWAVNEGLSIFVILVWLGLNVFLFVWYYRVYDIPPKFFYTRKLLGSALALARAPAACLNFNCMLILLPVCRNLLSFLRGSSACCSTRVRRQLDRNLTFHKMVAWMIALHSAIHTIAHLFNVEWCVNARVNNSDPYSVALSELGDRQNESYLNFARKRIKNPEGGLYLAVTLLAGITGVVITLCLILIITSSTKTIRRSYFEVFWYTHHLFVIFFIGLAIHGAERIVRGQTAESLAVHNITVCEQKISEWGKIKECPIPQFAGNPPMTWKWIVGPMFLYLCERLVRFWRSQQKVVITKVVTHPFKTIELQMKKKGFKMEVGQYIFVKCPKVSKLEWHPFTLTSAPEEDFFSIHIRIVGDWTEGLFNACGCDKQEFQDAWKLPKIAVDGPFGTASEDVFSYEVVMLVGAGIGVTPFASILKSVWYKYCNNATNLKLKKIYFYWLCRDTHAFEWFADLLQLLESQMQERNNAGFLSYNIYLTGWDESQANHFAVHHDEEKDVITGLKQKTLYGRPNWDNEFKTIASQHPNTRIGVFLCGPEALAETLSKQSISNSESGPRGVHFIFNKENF
NADPH oxidase 4 (Homo sapiens), sequence (Q9NPH5 whole entry, looked up): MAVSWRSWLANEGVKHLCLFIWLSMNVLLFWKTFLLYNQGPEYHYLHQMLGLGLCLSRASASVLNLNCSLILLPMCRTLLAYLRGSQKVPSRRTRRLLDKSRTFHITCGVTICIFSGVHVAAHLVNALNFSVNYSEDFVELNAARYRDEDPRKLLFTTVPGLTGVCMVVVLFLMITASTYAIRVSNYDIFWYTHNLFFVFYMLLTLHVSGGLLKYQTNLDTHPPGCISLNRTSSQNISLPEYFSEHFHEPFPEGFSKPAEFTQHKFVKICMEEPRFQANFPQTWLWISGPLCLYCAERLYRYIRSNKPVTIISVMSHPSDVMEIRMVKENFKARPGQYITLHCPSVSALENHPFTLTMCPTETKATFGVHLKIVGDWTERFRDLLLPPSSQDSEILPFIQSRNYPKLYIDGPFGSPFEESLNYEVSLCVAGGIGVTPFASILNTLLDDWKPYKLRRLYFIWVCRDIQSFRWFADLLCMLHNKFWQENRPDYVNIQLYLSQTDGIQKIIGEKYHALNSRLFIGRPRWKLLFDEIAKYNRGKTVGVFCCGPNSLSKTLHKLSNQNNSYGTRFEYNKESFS
Streptavidin (Streptomyces avidinii), sequence (P22629 whole entry, looked up): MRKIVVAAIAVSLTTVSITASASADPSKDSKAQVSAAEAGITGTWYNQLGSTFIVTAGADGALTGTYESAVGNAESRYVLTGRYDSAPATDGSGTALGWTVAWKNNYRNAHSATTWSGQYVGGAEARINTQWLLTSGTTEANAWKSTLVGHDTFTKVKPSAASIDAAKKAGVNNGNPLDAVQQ
Torsin-1A (Homo sapiens), sequence (O14656 whole entry, looked up): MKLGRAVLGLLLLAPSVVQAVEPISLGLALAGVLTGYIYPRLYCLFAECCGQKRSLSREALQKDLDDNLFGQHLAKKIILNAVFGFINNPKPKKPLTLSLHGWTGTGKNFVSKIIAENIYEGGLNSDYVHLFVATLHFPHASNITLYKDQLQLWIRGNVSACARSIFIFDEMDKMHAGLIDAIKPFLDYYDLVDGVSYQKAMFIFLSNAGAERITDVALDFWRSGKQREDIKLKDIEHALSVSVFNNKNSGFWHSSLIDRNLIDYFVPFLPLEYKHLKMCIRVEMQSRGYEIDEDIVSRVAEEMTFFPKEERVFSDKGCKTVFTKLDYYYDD

Row | SMILES | composite z-score [1] | z-score [2] | z-score [3] | z-score [4] | z-score [5] | composite z-score [6] | composite z-score [7] | composite z-score (Torsin-1A (Homo sapiens) [8]) | composite z-score (Torsin-1A (Homo sapiens) [9]) | composite z-score [10] | z-score [11] | composite z-score [12] | z-score [13] | z-score [14] | z-score [15] | z-score [16] | z-score [17] | z-score [18] | z-score [19] | z-score [20]
1 | Cc1ccc(S[C@]2(C(=O)NCCN3CCOCC3)CC(=O)N(Cc3ccccc3C(F)(F)F)[C@@H]2c2ccc(CO)cc2I)cc1 | 0.0381 | -0.984 (inactive) | -0.487 (inactive) | 0.299 (inactive) | 4.04 (inactive) | -1.49 | -0.157 | 0.174 | -0.38 | -0.245 | 0.0143 (inactive) | 0.114 | 4.93 (inactive) | 0.636 (inactive) | 2.03 (inactive) | 0.278 (inactive) | 0.155 | 2.82 (inactive) | -0.659 (inactive) | 1.61
2 | O=C1C[C@@](C(=O)NCC(F)(F)F)(c2ccc([N+](=O)[O-])cc2)[C@@H](c2ccc(CO)cc2)N1C1CCCCC1 | 0.247 | -1.97 (inactive) | 0.0325 (inactive) | 0.854 (inactive) | -0.369 (inactive) | 0.579 | 0.101 | 1.36 | 1.57 | 1.22 | -0.0786 (inactive) | 0.517 | 1.18 (inactive) | -0.105 (inactive) | 1.29 (inactive) | -0.0879 (inactive) | -0.429 | 0.166 (inactive) | 0.24 (inactive) | 0.104
3 | COCCCNC(=O)[C@@]1(Sc2ccc(C)cc2)CC(=O)N(Cc2cc(C(F)(F)F)cc(C(F)(F)F)c2)[C@@H]1c1ccc(CO)cc1 | 0.0054 | -0.418 (inactive) | 0.126 (inactive) | 0.506 (inactive) | -1.15 (inactive) | 0.072 | 0.0111 | 1.27 | 0.389 | 1.68 | 0.154 (inactive) | -0.0559 | 0.603 (inactive) | 0.591 (inactive) | 1.03 (inactive) | 0.302 (inactive) | -0.103 | 0.242 (inactive) | 0.521 (inactive) | 0.581
4 | COC(=O)[C@@]1(Cc2ccccc2)[C@H]2c3cc(C(=O)N4CCCC4)[nH]c3C[C@H]2CN1C(=O)c1ccccc1 | -0.0884 | -0.117 (inactive) | -0.39 (inactive) | 0.779 (inactive) | 0.283 (inactive) | 0.255 | 0.192 | 0.223 | 0.246 | -0.786 | -0.875 (inactive) | 0.269 | 4.64 (inactive) | 0.805 (inactive) | 0.102 (inactive) | 0.717 (inactive) | 0.177 | 0.0123 (inactive) | -0.696 (inactive) | -0.713
5 | CCOc1cc(C(O)C2C=CC3C(=O)N(C)C(=O)C3N2N2CCCCC2)ccc1O (stereo not given) | 0.194 | 0.862 (inactive) | -0.401 (inactive) | 0.433 (inactive) | -0.499 (inactive) | 0.3 | -0.137 | 0.28 | 0.221 | 0.0937 | -0.794 (inactive) | 0.267 | 1.5 (inactive) | 1.66 (inactive) | 0.0675 (inactive) | 1.12 (inactive) | -0.599 | -1.96 (inactive) | -3.83 (inactive) | -3.11
6 | COCCOC(=O)N1C(=O)[C@@]2(c3cc(C#CC4=CCCCC4)ccc31)[C@H](c1ccc(O)cc1)N1[C@H](c3ccccc3)[C@H](c3ccccc3)OC(=O)[C@H]1[C@@H]2C(=O)Nc1nc2ccccc2s1 | 0.365 | -0.799 (inactive) | -0.424 (inactive) | 0.476 (inactive) | 2.17 (inactive) | 1.18 | 0.52 | 0.776 | 0.89 | 1.73 | -0.567 (inactive) | 0.571 | 2.09 (inactive) | 1.76 (inactive) | 0.599 (inactive) | 1.81 (inactive) | -0.507 | 1.55 (inactive) | -0.0515 (inactive) | 0.897
7 | COc1ccc(NN2C(C(O)c3ccco3)C=CC3C(=O)N(C4CCCCC4)C(=O)C32)cc1 (stereo not given) | 0.495 | -0.829 (inactive) | -0.522 (inactive) | 0.323 (inactive) | 0.565 (inactive) | 0.965 | 0.0471 | 0.95 | 1.1 | 1.28 | -0.636 (inactive) | 0.364 | 2.54 (inactive) | 0.143 (inactive) | 0.546 (inactive) | 0.0933 (inactive) | -0.686 | -0.19 (inactive) | -0.842 (inactive) | -1.1
8 | C=C(COC)/C(=C/C[C@@H](OC(=O)c1ccncc1)c1cccc(OCCO)c1)c1cnc2ccccc2c1 | 0.381 | -8.02 (active) | -0.639 (inactive) | 12.6 (active) | 0.818 (inactive) | 2.64 | 0.248 | 1.16 | 2.74 | 2.3 | -0.0626 (inactive) | 0.664 | 18.8 (active) | 6.49 (inactive) | -1.32 (inactive) | 1.29 (inactive) | 0.507 | -1.47 (inactive) | -0.256 (inactive) | -3.1
9 | CN(C)CCCNC(=O)[C@@H]1c2ccccc2C(=O)N(Cc2ccc(OC(F)(F)F)cc2)[C@H]1c1ccc(CO)cc1 | 0.0246 | -1.35 (inactive) | -1.42 (inactive) | -0.114 (inactive) | 0.77 (inactive) | 0.121 | -0.128 | -0.116 | 0.151 | 2.18 | 0.532 (inactive) | 0.197 | 2.04 (inactive) | 0.81 (inactive) | 3 (inactive) | 0.891 (inactive) | 0.0342 | 0.799 (inactive) | 0.237 (inactive) | 1.44
